# According to PubChem BioAssay (NCI):
# This is part of a sample that, as a whole, favours compounds with a hit. Of some 83,000 tested, about 20% had one in any assay.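 Growth was measured after 48 h exposure to one concentration of compound in 96-well plates. Values under 10 count as active.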 Values without a mark were called inactive. The source made the active and inactive calls.
# Test system: BT-549 breast
# Test: NCI-60 one-dose screen, 48 h (100 = growth as untreated, 0 = no growth, -100 = all killed)
# Details: 10 µM
row,SMILES,growth
1,NC(=O)SCC(=O)Nc1ccc(S(N)(=O)=O)cc1,111%
2,Cc1nc2ccc(CN(C)c3ccc(C(=O)N[C@@H](CCC(=O)O)C(=O)O)s3)cc2c(=O)[nH]1,57.4%
3,COc1cc(Cc2cc(-c3ccc(Cl)cc3)n[nH]c2=O)ccc1O,95.2%
4,CN(C)C(=S)N/N=C\C=N/NC(=S)N(C)C,81%
5,COc1ccc(N=C2C(=Nc3ccc(OC)cc3)N(c3ccc(N(C)C)cc3)C(=S)N2c2ccc(OC)cc2)cc1,75.1%
6,COC(=O)[C@@H]1[C@H](O)[C@H](C)[C@H](O)[C@@](C)(O)/C=C\C=C(C)C(=O)Nc2c(C)c(OC(C)=O)c3c(c2O)C(=O)C(C)=C2OCOC(=C23)C(C)=C[C@@](C)(O)[C@H](O)[C@@H](C)[C@H]1OC(C)=O,105%
7,COc1cccc(C2C3=C(COC3=O)N(CCO)c3cc(OC)ccc32)c1 (stereo not given),16.9%
8,CO/N=C(/C(=O)NC1C(=O)N2C(C(=O)O)=C(COC(N)=O)CSC12)c1ccco1 (stereo not given),108%
9,COc1ccc(N2C(=O)C3c4[nH]c5ccc(OCc6ccccc6)cc5c4C4CCC(C(C)C)CC4C3C2=O)cc1 (stereo not given),104%
10,CCN(CC)CCNC(=O)c1ccc(NC(C)=O)cc1,106%
11,CCOC(=O)C1CCc2c(ccc3ccccc23)N1CCC#N (stereo not given),96%
12,CN(C)CCN1C(=O)c2cccc3cc(N)cc(c23)C1=O,46.9%
13,COc1ccc2c(c1)nc(N)c1c3cccnc3cn21,44.3%
14,CN1CC[C@@H](c2c(O)cc(O)c3c(=O)cc(-c4ccccc4Cl)oc23)[C@@H](O)C1,-22.8% (active)
15,O=C(/C=C/c1cc2ccccc2[nH]c1=O)c1ccc2c(c1)OCO2,84.2%
16,CCCC1(CC(=O)O)OCCc2c1[nH]c1ccccc21 (stereo not given),119%
17,C=C(Cl)[C@@](Cl)(CBr)CC[C@@H](Br)C(C)(C)Cl,78.6%
18,CC[C@H](C)C(=O)O[C@H]1CCC=C2C=C[C@H](C)C(CCC3C[C@@H](O)CC(=O)O3)[C@H]21 (stereo not given in full),78.2%

row,SMILES,growth
1,CC1CN(Cc2ccccc2)C(=O)NC1=O (stereo not given),103%
2,Cc1cccc2c(NCCN(C)C)c3cccc(C(=O)NCCN(C)C)c3nc12,18.2%
3,O=C(CCCCCCC(=O)Nc1cccnc1)NO,69.5%
4,O=C1OCC2=C1C(c1cccc(Br)c1)c1cc3c(cc1N2CCO)CCC3 (stereo not given),15.7%
5,O=C(CNC(=O)OCc1ccccc1)NCC(=O)Oc1ccc([N+](=O)[O-])cc1,101%
6,CC(C)C[C@H](NC(=O)[C@H](Cc1cccc2ccccc12)NS(=O)(=O)c1cccc2cccnc12)B(O)O,-49.8% (active)
7,Cc1cc(C)c(NC(=O)c2sc3nc4c(cc3c2N)C(=O)CCC4)c(C)c1,56.7%
8,COc1cc(NC(=O)CSc2nc3ccccc3c(=O)n2CCc2ccccc2)cc(OC)c1OC,-4.65% (active)
9,CCOCCOCCOCCOCCOCCOCCOCCOCCOCCO (tested in a mixture with another compound),-52.7% (active)
10,COc1cc(OC)cc(-c2cncn2-c2ccc(-c3nc4cc(OC)cc(OC)c4s3)cc2)c1,46.6%
11,COc1ccc(OC)c2c1C(=O)CC2C (stereo not given),120%
12,Nc1ncn(C2OC(CO)C(O)C2O)c(=O)n1 (stereo not given),-9.44% (active)
13,N#Cc1c(C#N)c(SSc2c(C#N)c(C#N)c(N)n2-c2ccccc2)n(-c2ccccc2)c1N,109%
14,CCCCCCCCCCCCCCCCCCOCC(COCCOCC[N+]1(CCCCCC(=O)[O-])CCCC1)Oc1ncccn1 (stereo not given),33.8%
15,O=C1NC(=O)N(Cc2ccccc2)CC1Br (stereo not given),94.5%
16,C=C(NC(=O)C(=C)NC(=O)c1csc(C2=NC3c4csc(n4)C4NC(=O)c5csc(n5)C(C(C)(O)C(C)O)NC(=O)C5CSC(=N5)/C(=C/C)NC(=O)C(C(C)O)NC(=O)c5csc(n5)C3(CC2)NC(=O)C(C)NC(=O)C(=C)NC(=O)C(=C)NC(=O)C(C(C)C)NC2C=Cc3c(C(C)O)cc(nc3C2O)C(=O)OC4C)n1)C(N)=O (stereo not given),-35.1% (active)
17,O=C1ON=[N+](c2ccc(Cc3ccc([N+]4=NOC(=O)C4CN4CCOCC4)cc3)cc2)C1CN1CCOCC1 (stereo not given),60.7%
18,C/C(=N\Nc1nc2ccccc2s1)c1ccncn1,46.3%

# Test system: MDA-MB-435 melanoma
# Test: as above
# Details: 10 µM
row,SMILES,growth
1,c1ccc([C@H]2CN3CCSC3=N2)cc1,101%
2,NC(=O)SCC(=O)Nc1ccc(S(N)(=O)=O)cc1,106%
3,Cc1nc2ccc(CN(C)c3ccc(C(=O)N[C@@H](CCC(=O)O)C(=O)O)s3)cc2c(=O)[nH]1,61.6%
4,COc1ccc(OC)c(/C=C/c2nc(SCc3ccccc3)n(-c3ccc(Cl)cc3)n2)c1,-24.9% (active)
5,COc1cc(Cc2cc(-c3ccc(Cl)cc3)n[nH]c2=O)ccc1O,110%
6,CN(C)C(=S)N/N=C\C=N/NC(=S)N(C)C,67%
7,COc1ccc(N=C2C(=Nc3ccc(OC)cc3)N(c3ccc(N(C)C)cc3)C(=S)N2c2ccc(OC)cc2)cc1,86.5%
8,COC(=O)[C@@H]1[C@H](O)[C@H](C)[C@H](O)[C@@](C)(O)/C=C\C=C(C)C(=O)Nc2c(C)c(OC(C)=O)c3c(c2O)C(=O)C(C)=C2OCOC(=C23)C(C)=C[C@@](C)(O)[C@H](O)[C@@H](C)[C@H]1OC(C)=O,105%
9,COc1cccc(C2C3=C(COC3=O)N(CCO)c3cc(OC)ccc32)c1 (stereo not given),-44.7% (active)
10,CCc1ccc2c(c1)N(CCO)C1=C(C(=O)OC1)C2c1ccccc1 (stereo not given),21.6%
11,CO/N=C(/C(=O)NC1C(=O)N2C(C(=O)O)=C(COC(N)=O)CSC12)c1ccco1 (stereo not given),104%
12,COc1ccc(N2C(=O)C3c4[nH]c5ccc(OCc6ccccc6)cc5c4C4CCC(C(C)C)CC4C3C2=O)cc1 (stereo not given),104%
13,CCN(CC)CCNC(=O)c1ccc(NC(C)=O)cc1,101%
14,CCOC(=O)C1CCc2c(ccc3ccccc23)N1CCC#N (stereo not given),35.6%
15,CN(C)CCN1C(=O)c2cccc3cc(N)cc(c23)C1=O,33.7%
16,COc1ccc2c(c1)nc(N)c1c3cccnc3cn21,-14.3% (active)
17,CN1CC[C@@H](c2c(O)cc(O)c3c(=O)cc(-c4ccccc4Cl)oc23)[C@@H](O)C1,-91.2% (active)
18,O=C(/C=C/c1cc2ccccc2[nH]c1=O)c1ccc2c(c1)OCO2,95.7%
19,CCCC1(CC(=O)O)OCCc2c1[nH]c1ccccc21 (stereo not given),106%
20,C=C(Cl)[C@@](Cl)(CBr)CC[C@@H](Br)C(C)(C)Cl,-24.2% (active)

row,SMILES,growth
1,CC[C@H](C)C(=O)O[C@H]1CCC=C2C=C[C@H](C)C(CCC3C[C@@H](O)CC(=O)O3)[C@H]21 (stereo not given in full),84.4%
2,CC1CN(Cc2ccccc2)C(=O)NC1=O (stereo not given),110%
3,Cc1cccc2c(NCCN(C)C)c3cccc(C(=O)NCCN(C)C)c3nc12,8.12% (active)
4,O=C(CCCCCCC(=O)Nc1cccnc1)NO,19.8%
5,O=C1OCC2=C1C(c1cccc(Br)c1)c1cc3c(cc1N2CCO)CCC3 (stereo not given),-40% (active)
6,O=C(CNC(=O)OCc1ccccc1)NCC(=O)Oc1ccc([N+](=O)[O-])cc1,98.4%
7,CC(C)C[C@H](NC(=O)[C@H](Cc1cccc2ccccc12)NS(=O)(=O)c1cccc2cccnc12)B(O)O,-52.2% (active)
8,Cc1cc(C)c(NC(=O)c2sc3nc4c(cc3c2N)C(=O)CCC4)c(C)c1,-34.4% (active)
9,COc1cc(NC(=O)CSc2nc3ccccc3c(=O)n2CCc2ccccc2)cc(OC)c1OC,32.1%
10,CCOCCOCCOCCOCCOCCOCCOCCOCCOCCO (tested in a mixture with another compound),19.4%
11,COc1cc(OC)cc(-c2cncn2-c2ccc(-c3nc4cc(OC)cc(OC)c4s3)cc2)c1,-16.3% (active)
12,COc1ccc(OC)c2c1C(=O)CC2C (stereo not given),102%
13,Nc1ncn(C2OC(CO)C(O)C2O)c(=O)n1 (stereo not given),3.05% (active)
14,N#Cc1c(C#N)c(SSc2c(C#N)c(C#N)c(N)n2-c2ccccc2)n(-c2ccccc2)c1N,114%
15,CCCCCCCCCCCCCCCCCCOCC(COCCOCC[N+]1(CCCCCC(=O)[O-])CCCC1)Oc1ncccn1 (stereo not given),51.7%
16,O=C1NC(=O)N(Cc2ccccc2)CC1Br (stereo not given),62.9%
17,C=C(NC(=O)C(=C)NC(=O)c1csc(C2=NC3c4csc(n4)C4NC(=O)c5csc(n5)C(C(C)(O)C(C)O)NC(=O)C5CSC(=N5)/C(=C/C)NC(=O)C(C(C)O)NC(=O)c5csc(n5)C3(CC2)NC(=O)C(C)NC(=O)C(=C)NC(=O)C(=C)NC(=O)C(C(C)C)NC2C=Cc3c(C(C)O)cc(nc3C2O)C(=O)OC4C)n1)C(N)=O (stereo not given),-65.2% (active)
18,O=C1ON=[N+](c2ccc(Cc3ccc([N+]4=NOC(=O)C4CN4CCOCC4)cc3)cc2)C1CN1CCOCC1 (stereo not given),4.71% (active)
19,C/C(=N\Nc1nc2ccccc2s1)c1ccncn1,46.2%
